This is an account of results in ChEMBL document CHEMBL3988442, “University of Dundee, Small-Polar-MMV Screening Library” (2021).

The structures appear in SMILES notation. For some of these results: Results with a measured potency or affinity are listed apart.

Common to all, as to set-up: scale not given: direction of the effect not stated beside the values
Experiment [1] has as its target Protein translocase subunit SecA (Escherichia coli (strain K12)) (UniProt P10408). The experiment is described as follows: Assay to Identify E. coli SecA ATPase Inhibitors. Conditions: 30 µM. In kind it is functional.
Experiment [2] concerns the target T1, Ubiquitin-activating enzyme e1, putative (Leishmania donovani (strain BPK282A1)) (UniProt E9BSI1).
T1 sequence (whole entry): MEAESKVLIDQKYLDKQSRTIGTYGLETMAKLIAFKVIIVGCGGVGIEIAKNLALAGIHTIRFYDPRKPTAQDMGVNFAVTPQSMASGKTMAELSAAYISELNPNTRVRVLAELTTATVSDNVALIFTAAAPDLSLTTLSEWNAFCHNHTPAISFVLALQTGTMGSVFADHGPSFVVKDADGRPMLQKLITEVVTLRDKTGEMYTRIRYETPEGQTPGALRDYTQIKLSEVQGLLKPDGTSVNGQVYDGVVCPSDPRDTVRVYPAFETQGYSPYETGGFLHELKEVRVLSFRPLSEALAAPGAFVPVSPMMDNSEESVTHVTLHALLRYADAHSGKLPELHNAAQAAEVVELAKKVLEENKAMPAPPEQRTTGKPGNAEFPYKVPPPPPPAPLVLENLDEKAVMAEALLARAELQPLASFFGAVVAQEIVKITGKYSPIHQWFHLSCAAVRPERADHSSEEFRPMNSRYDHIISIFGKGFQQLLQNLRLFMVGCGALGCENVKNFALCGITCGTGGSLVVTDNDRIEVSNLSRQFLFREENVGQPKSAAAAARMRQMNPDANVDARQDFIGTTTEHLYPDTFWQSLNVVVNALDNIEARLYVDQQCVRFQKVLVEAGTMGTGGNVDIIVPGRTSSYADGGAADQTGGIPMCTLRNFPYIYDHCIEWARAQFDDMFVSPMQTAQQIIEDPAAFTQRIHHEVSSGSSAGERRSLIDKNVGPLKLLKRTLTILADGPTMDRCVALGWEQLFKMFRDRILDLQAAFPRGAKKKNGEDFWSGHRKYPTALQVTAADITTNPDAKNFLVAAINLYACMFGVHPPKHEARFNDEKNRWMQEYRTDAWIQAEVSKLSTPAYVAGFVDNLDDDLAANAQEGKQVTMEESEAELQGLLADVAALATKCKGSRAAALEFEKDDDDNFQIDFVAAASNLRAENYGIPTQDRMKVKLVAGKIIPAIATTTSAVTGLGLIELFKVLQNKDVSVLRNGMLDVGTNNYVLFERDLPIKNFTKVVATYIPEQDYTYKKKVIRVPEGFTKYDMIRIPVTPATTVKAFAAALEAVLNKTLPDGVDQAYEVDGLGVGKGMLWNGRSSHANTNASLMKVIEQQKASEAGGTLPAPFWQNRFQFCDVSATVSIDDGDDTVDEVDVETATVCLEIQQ
The experiment is described as follows: Leishmania donovani Ubiquitin Activating Enzyme (LdE1). In kind it is functional. Conditions: 30 µM.

Experiment [3] has as its target AMP-activated protein kinase, AMPK (Homo sapiens) (UniProt P54646+O43741+P54619+Q9UGJ0+Q9Y478+Q13131+Q9UGI9). The experiment is described as follows: AMP-dependent Kinase enzyme assay. An in vitro enzyme assay that detects ADP turnover that is directly proportional to AMPK activity. This uses naive AMPK that is activated during the assay with MK-8722. In kind it is functional. Particulars: 30 µM.

Experiment [4] concerns the target Sialic acid-binding Ig-like lectin 9 (Homo sapiens) (UniProt Q9Y336). In words: Hs-Siglec9 ALPHAscreen SOP 20170721. Particulars: 10 µM.
A further experiment relates to Trypanosoma cruzi. The experiment is described as follows: Trypanosoma cruzi phosphomannomutase and mannose-1-phosphate guanylyltransferase assay. Particulars: 10 µM. In kind it is functional.
In experiment [5] the target is T2, Arginase-2, mitochondrial (Homo sapiens) (UniProt P78540).
T2 sequence (whole entry): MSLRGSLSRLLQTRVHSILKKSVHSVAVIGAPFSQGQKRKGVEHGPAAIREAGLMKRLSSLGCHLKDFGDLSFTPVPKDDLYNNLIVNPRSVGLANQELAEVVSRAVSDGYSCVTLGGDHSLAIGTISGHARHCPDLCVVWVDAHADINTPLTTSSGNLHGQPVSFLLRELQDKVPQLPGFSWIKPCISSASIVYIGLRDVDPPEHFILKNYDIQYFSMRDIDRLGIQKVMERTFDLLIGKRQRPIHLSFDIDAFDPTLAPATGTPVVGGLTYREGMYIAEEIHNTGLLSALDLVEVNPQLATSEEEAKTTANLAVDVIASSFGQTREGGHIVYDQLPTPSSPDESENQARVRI
In words: in vitro enzyme assay to detect the production of urea directly proportional to the activity of Arginase II. Note: in the data most compounds retested in dose-response had high values. In kind it is functional. Particulars: 33.3 µM.

In experiment [6] the target is T3, Proteasome subunit beta (Trypanosoma cruzi) (UniProt O96673).
T3 sequence (whole entry): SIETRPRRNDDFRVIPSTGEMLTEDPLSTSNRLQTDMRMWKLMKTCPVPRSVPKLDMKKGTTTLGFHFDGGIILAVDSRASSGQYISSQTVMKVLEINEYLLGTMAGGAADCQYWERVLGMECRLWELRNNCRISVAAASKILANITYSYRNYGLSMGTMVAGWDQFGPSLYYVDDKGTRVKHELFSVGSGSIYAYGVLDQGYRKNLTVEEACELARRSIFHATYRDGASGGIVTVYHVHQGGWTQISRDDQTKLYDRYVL
In words: Trypanosoma cruzi proteasome chymotrypsin-like activity (TcProtChymo) assay. Note: in the data most compounds retested in dose-response had high values. In kind it is functional. Particulars: 9.37 µM.

The species named for the next experiment is Homo sapiens. The experiment is described as follows: To identify inhibition of the IFN signalling (Jak-Stat) pathway via expression of an eGFP reporter gene under the control of an IFN-stimulated response element (ISRE) containing MxA promoter. In kind it is functional. Conditions: 30 µM.
In experiment [7] the target is T4, Tyrosyl-tRNA synthetase, putative (Trypanosoma cruzi (strain CL Brener)) (UniProt Q4DSP6).
T4 sequence (whole entry): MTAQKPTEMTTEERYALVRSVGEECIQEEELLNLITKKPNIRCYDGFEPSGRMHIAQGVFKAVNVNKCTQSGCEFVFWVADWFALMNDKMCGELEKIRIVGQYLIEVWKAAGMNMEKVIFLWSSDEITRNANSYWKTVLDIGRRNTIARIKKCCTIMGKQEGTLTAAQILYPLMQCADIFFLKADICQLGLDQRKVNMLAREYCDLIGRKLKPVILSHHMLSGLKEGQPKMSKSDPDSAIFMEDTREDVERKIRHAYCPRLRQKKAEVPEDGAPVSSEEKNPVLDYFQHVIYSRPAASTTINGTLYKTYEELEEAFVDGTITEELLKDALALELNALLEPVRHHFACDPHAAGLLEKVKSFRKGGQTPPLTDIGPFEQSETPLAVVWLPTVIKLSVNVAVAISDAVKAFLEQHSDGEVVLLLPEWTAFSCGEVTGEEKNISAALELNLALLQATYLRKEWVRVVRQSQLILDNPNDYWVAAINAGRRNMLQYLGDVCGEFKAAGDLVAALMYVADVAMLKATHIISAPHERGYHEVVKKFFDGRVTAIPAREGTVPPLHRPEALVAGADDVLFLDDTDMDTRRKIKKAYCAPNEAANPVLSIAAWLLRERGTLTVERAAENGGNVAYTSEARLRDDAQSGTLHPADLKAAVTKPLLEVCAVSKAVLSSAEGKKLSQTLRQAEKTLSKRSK
In words: Trypanosoma cruzi tyrosyl tRNA synthetase (TcYRS) _High Tyrosine SOP. Note: in the data most compounds retested in dose-response had high values. Particulars: 30 µM. In kind it is functional.

For experiment [8], the target named is T4, Tyrosyl-tRNA synthetase, putative (Trypanosoma cruzi (strain CL Brener)). The experiment is described as follows: Trypanosoma cruzi tyrosyl tRNA synthetase (TcYRS) SOP. In kind it is functional. Conditions: 30 µM.
Experiment [9] concerns the target Chromo domain-containing protein 1 (Saccharomyces cerevisiae (strain ATCC 204508 / S288c) (Baker's yeast)) (UniProt P32657). The experiment is described as follows: ScCHD-1 Enzyme Inhibition Assay. Note: in the data most compounds retested in dose-response had high values. Particulars: 30 µM. In kind it is functional.

Chain of Protein translocase subunit SecA (Escherichia coli (strain K12)) (P10408 whole entry): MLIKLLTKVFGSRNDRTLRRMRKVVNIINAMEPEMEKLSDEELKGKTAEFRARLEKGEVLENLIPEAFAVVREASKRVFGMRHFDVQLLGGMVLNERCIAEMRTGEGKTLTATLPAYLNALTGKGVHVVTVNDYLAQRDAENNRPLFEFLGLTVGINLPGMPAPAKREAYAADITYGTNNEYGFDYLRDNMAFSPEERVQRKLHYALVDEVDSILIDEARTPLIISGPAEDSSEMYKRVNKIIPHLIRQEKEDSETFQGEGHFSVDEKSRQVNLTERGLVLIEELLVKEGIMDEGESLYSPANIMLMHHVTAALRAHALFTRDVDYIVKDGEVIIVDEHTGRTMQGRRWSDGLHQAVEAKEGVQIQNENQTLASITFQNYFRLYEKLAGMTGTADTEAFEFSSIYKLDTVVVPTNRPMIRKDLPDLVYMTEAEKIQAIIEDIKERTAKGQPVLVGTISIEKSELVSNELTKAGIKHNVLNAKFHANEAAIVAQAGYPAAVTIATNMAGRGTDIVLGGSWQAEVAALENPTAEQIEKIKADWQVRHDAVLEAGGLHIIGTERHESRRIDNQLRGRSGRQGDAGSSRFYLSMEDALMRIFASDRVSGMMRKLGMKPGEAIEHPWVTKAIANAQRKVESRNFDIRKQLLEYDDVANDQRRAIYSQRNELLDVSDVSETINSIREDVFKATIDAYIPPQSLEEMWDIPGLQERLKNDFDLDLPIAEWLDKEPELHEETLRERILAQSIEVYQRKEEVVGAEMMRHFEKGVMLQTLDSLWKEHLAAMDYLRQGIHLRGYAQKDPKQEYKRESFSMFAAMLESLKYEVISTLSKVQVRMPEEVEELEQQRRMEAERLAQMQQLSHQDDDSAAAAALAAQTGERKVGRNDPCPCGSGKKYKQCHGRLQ
Chain of Chromo domain-containing protein 1 (Saccharomyces cerevisiae (strain ATCC 204508 / S288c) (Baker's yeast)) (P32657 whole entry, the tested form may be a part): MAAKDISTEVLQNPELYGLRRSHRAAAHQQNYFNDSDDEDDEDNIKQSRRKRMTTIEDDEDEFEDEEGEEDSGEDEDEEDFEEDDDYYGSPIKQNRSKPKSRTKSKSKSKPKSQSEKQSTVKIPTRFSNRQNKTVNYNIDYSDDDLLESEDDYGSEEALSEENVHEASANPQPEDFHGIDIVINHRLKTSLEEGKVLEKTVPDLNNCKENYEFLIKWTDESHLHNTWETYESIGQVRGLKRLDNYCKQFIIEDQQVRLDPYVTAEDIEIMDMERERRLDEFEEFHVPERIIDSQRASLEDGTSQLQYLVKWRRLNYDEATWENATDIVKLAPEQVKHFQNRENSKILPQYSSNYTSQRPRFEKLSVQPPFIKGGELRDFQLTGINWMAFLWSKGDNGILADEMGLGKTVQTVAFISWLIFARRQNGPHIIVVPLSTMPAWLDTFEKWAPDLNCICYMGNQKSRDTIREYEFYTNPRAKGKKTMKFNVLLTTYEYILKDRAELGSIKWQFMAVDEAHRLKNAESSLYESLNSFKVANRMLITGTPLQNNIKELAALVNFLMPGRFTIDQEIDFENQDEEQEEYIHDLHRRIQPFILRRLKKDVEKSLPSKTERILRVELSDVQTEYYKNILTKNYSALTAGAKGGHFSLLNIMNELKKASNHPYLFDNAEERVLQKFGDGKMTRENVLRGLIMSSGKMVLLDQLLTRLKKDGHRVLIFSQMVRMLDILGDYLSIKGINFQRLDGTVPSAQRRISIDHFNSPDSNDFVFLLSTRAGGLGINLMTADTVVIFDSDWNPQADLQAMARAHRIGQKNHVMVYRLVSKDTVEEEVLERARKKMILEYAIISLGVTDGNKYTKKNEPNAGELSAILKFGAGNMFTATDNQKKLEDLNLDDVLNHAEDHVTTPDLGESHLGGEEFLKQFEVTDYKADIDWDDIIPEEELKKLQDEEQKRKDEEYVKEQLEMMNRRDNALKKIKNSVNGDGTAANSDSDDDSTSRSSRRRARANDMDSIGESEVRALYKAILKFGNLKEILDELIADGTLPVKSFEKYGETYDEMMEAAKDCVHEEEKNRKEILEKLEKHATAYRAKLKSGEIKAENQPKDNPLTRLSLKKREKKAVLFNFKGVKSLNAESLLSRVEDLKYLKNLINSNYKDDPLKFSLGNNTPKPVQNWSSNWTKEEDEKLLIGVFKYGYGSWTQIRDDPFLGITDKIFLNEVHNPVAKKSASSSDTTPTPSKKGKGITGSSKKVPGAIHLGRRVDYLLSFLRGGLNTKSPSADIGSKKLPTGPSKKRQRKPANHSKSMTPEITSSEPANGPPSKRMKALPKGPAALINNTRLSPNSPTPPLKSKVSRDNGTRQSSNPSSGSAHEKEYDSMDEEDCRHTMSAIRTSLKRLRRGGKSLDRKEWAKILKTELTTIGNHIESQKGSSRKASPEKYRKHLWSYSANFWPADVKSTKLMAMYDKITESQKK
Chain of Sialic acid-binding Ig-like lectin 9 (Homo sapiens) (Q9Y336 whole entry): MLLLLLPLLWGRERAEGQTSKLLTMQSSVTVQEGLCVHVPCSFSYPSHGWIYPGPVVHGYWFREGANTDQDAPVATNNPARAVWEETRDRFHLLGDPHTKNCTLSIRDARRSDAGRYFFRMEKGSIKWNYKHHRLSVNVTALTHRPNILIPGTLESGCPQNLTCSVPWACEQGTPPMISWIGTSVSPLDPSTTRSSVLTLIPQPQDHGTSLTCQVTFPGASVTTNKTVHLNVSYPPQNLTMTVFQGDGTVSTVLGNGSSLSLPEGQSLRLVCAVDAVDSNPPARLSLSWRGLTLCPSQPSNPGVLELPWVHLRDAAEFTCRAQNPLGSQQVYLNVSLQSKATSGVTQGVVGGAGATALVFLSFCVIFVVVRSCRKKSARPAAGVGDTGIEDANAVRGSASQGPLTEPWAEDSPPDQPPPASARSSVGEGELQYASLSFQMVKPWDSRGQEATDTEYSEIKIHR

`NS(=O)(=O)CCNC(=O)c1ccc(-c2ccc(F)cc2)cc1F`: the Percent Effect in [1] was -4.5%; in experiment [2] it was 5.2%; in experiment [3], 1.86%; in experiment [4], 3.08%; in the experiment with Trypanosoma cruzi it was -1.08%; in experiment [5], 8.28%. The Percent Effect in experiment [6] is 24.5%; in the experiment filed under Homo sapiens it was 19.2%; in experiment [7], -10.8%; in experiment [8] it was 1.24%; in experiment [9] it was -1.11%.

Regarding `Cc1ncsc1C(=O)NC1CCN(CC(=O)N(C)c2ccccc2)CC1`, the Percent Effect in [1] is -6.03%; in experiment [2] it was 18.4%; in experiment [3] it was -4.03%; in [4], 6.55%; in the experiment on Trypanosoma cruzi it was -0.654%; in experiment [5], -0.719%. The Percent Effect in experiment [6] amounted to 3.3%; in the experiment filed under Homo sapiens, 1.23%; in experiment [7], 10.3%; in experiment [8] it was 18.5%; in [9], 2.33%.

Turning to `CCOc1cc(C(=O)N2CCCC(n3cncn3)C2)ccc1C` (stereo not drawn), the Percent Effect in [1] was 2.65%; in [2] it was -8.11%; in experiment [3] it was 0.403%; in experiment [4] it was -1.22%; with Trypanosoma cruzi it was -1.21%; in experiment [5] it was 1.66%. Moreover, the Percent Effect was -7.18% in experiment [6]; 4.36% in the experiment listed under Homo sapiens; 0.99% in experiment [7]; 1.22% in experiment [8]; 11.6% in [9].

As to `CCNc1cc2c(nn1)CCN(C(=O)Cc1noc3ccccc13)C2`, the Percent Effect in experiment [1] is -6.38%; in [2], 13.2%; in [3], -1.77%; in [4], 6.44%; with Trypanosoma cruzi, 5.51%; in experiment [5], 0%. Also, the Percent Effect in [6] was -3.47%; in the experiment listed under Homo sapiens, 5.21%; in experiment [7], 4.43%; in [8], 16.1%; in experiment [9], -4.69%.

On to `CCn1c(NCc2ccco2)nc2c(C)nn(C)c2c1=O`, for which the Percent Effect in [1] is -2.68%; in experiment [2] it was 20%; in [3] it was 4.54%; in experiment [4] it was -6.91%; in the experiment on Trypanosoma cruzi it was 3.93%; in experiment [5], 92.8%. Also, the Percent Effect in [6] is 22.6%; in the experiment filed under Homo sapiens, 7.87%; in [7] it was 9.52%; in experiment [8], 17.9%; in experiment [9], -14%.

Take `CNC(=O)[C@H]1C[C@@H]2CN(S(=O)(=O)c3ccccc3)C[C@@H]2N1C`: the Percent Effect in experiment [1] is -2.19%; in experiment [2] it was -5.2%; in [3] it was 3.6%; in experiment [4] it was 3.49%; in the experiment with Trypanosoma cruzi it was -0.492%; in experiment [5], -13.8%. Further, the Percent Effect is 1.83% in experiment [6]; 6.5% in the experiment listed under Homo sapiens; 2.15% in [7]; -1.24% in experiment [8]; 2.52% in [9].

For the compound `CNC(=O)[C@@]12CCO[C@@H]1CCN(Cc1scnc1C)C2`, the Percent Effect in experiment [1] is 3.6%; in experiment [2], 7.79%; in experiment [3] it was 9.91%; in experiment [4], -13.5%; with Trypanosoma cruzi, -7.4%; in experiment [5], 7.1%. Further, the Percent Effect in experiment [6] is 20.4%; in the experiment listed under Homo sapiens it was 5.25%; in [7], 5.29%; in experiment [8] it was 6.41%; in [9], -8.35%.

`Cc1nsc(NC(=O)N2CCC(C(C)(C)O)CC2)n1`: the Percent Effect in experiment [1] was 1.56%; in experiment [2], 5.41%; in experiment [3], -3.48%; in [4], -1.81%; in the experiment on Trypanosoma cruzi, -8.11%; in [5], 1.74%. In addition, the Percent Effect was 14.2% in experiment [6]; 5.12% in the experiment listed under Homo sapiens; 1.07% in experiment [7]; 6.17% in [8]; -3.72% in experiment [9].
